Laboratory results from the supplement of paper PMC10723795.
± gives the standard deviation of the averaged measurements.

Test system: RPE1
Assay: nucleolar normality score relative to DMSO (fraction of DMSO control); RPE1 is a non-cancer human cell line; higher = more normal nucleoli (less nucleolar stress)
Experimental: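 Selected screen hits were validated in hTERT lines (BJ5TA, CHON-002, RPE1) and cancer lines (DLD1, HCT116). Cells were immunostained for nucleolin and UBF and the nucleolar normality score was measured per field of view, with 4 fields per drug. Scores are normalized to each cell line's own DMSO control. Dose and time are not stated for this panel.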

SMILES	nucleolar normality score
CC[C@@]1(O)C(=O)OCc2c1cc1n(c2=O)Cc2cc3ccccc3nc2-1 [Camptothecin]	0.413 ± 0.024
